Rows were chosen to be rich in hits. Some 12% of all compounds tested hit in one or more screens of this group.
G9a block – blocks human histone lysine methyltransferase G9a; hit rate 8.8% among 350,000; Q96KQ7; Potency, µM (highest dose often 102 µM), most hits filed as inhibitors; G9a H3K9 monomethylation, AlphaScreen, 2 h; note: nearly all actives have a fitted effect of over 75% in size
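AlphaScreen read-out: biotin-H3K9 peptide (500 nM) methylation by 20 nM enzyme with 20 uM SAM, 2 h at room temperature after 15 min compound preincubation; anti-monomethyl H3K9 antibody plus donor/acceptor beads, 10 min dark.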
Sfp inh – inhibitors of Bacillus subtilis Sfp phosphopantetheinyl transferase | Potency, µM, actives largely listed as inhibitors | AID 1490 | Biochemical Sfp PPTase activity, qHTS | hit rate 3.5% among 310,000;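 note: the enzyme is Sfp with the accession as filed and its product quenches rhodamine fluorescence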
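Buffer: 50 mM Hepes-Na pH 7.6, 10 mM MgCl2, 0.01% Nonidet P-40, 0.01% BSA. Enzyme 15 nM, pre-exposed to compound 15 min; substrates then added and fluorescence change tracked over 30 min.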
PLK1 PBD block – blocks phosphopeptide binding to human PLK1 polo-box domain. P53350. Plk1 PBD binding of FITC phosphopeptide, fluorescence polarization. Potency, µM, hits mostly inhibitors. hit rate 2.8% among 360,000; note: series mostly up to about 57 µM; nearly all actives have a fitted effect of over 65% in size
HP1b binding inh – inhibitors of HP1-beta chromodomain binding to methylated histone tails | P83916 | AlphaScreen HP1-beta / biotin-H3K9me3 peptide binding | Potency, µM (highest dose often 114 µM), usual class: inhibitors | hit rate 0.56% among 390,000 | AID 540317; note: nearly all actives have a fitted effect of over 70% in size
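Compound inhibition of the preformed complex between 50 nM HP1-beta and 50 nM biotinylated H3K9me3 peptide was read by AlphaScreen. Buffer was PBS pH 7.4 with 0.01% Tween-20. Incubations ran 30 min at room temperature, with 10 ug/mL donor/acceptor beads.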
JMJD2A Tudor inh – inhibitors of human JMJD2A Tudor domain; O75164; AlphaScreen JMJD2A-Tudor / H3K4me3 peptide binding; Potency, µM (top dose mostly 114 µM), hits mostly inhibitors; hit rate 4.4% among 390,000; AID 504339; note: nearly all actives have a fitted effect of over 50% in size
BAZ2B inh – blocks human BAZ2B; AlphaScreen BAZ2B-H3K14Ac peptide displacement; Potency, µM (series often up to 114 µM), most hits filed as inhibitors; hit rate 4.4% among 360,000; note: nearly all actives have a fitted effect of over 60% in size
Target sequence (Q9UIF8 whole entry, looked up): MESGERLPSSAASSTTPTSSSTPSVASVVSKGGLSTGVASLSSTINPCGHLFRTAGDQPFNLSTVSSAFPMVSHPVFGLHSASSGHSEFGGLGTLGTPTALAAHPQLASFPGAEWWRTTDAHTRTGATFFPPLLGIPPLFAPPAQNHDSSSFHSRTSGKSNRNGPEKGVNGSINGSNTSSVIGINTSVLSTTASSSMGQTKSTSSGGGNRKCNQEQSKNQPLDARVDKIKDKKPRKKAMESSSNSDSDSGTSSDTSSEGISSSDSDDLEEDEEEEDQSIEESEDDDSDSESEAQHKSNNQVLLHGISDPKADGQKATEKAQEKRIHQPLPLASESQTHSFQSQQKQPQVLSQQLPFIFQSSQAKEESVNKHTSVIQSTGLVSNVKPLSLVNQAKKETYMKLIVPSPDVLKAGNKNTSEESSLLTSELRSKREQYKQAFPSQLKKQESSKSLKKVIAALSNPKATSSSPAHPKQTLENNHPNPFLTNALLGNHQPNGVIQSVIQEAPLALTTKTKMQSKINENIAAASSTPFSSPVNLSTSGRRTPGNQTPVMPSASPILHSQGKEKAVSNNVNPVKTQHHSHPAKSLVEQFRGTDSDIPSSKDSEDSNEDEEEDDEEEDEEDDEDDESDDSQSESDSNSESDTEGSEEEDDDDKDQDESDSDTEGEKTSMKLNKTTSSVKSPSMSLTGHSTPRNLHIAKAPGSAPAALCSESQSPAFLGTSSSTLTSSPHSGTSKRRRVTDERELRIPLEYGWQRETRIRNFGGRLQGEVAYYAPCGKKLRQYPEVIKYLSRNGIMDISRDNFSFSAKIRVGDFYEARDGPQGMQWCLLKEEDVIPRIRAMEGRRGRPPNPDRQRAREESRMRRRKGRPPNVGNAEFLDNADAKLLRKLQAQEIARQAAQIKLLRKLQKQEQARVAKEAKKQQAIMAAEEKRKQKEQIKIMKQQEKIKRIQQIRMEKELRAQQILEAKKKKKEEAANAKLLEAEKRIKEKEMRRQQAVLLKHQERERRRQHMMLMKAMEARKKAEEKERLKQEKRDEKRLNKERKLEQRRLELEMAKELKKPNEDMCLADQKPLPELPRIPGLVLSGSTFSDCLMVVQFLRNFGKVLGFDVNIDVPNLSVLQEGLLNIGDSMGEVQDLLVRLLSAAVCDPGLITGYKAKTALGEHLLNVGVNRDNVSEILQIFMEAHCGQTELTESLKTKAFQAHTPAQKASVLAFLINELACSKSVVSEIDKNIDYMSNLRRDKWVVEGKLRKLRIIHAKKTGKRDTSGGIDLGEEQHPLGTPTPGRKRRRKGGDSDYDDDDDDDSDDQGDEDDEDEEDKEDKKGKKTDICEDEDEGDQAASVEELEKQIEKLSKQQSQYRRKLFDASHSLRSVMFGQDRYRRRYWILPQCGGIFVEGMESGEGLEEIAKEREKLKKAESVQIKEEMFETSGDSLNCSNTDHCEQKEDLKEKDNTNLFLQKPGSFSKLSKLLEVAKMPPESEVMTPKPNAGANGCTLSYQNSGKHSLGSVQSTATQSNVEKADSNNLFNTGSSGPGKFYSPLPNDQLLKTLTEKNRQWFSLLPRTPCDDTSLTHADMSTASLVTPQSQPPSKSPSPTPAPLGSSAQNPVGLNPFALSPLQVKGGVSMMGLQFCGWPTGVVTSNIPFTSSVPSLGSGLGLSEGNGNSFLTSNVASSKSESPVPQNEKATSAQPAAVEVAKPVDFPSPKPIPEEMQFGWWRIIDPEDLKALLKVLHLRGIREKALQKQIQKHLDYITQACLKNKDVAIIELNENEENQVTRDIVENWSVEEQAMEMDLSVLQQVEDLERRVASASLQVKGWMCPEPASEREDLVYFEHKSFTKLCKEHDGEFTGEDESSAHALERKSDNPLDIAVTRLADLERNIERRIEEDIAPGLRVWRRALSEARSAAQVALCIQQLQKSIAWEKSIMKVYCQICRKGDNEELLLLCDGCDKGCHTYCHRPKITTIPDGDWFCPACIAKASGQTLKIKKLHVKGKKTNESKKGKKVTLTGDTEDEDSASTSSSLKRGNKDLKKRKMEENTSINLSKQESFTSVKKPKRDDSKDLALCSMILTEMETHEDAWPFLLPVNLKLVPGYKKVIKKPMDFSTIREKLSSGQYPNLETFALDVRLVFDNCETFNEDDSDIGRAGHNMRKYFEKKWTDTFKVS
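AlphaScreen displacement of biotin-H3(5-23)K14Ac peptide (50 nM final) from BAZ2B (50 nM final) in PBS pH 7.4, 0.01% Tween-20; complex preformed 30 min RT, then compounds (top 110 uM) 30 min RT, beads 20 min dark.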
Large screens that a line does not name were inactive. Calls come from the whole dose curve; as a rule, active = well fitted curve in the direction sought with a large enough effect; inconclusive = small, poorly fitted or top-dose-only effect, or another doubt; inactive = no such curve, though single readings can be large; an effect the other way counts as inactive or inconclusive.

Cc1ccc(-c2csc(N3CCN(S(=O)(=O)c4ccc5c(c4)NC(=O)CO5)CC3)n2)cc1	none
CCn1c(-c2c[nH]c3ccccc23)n[nH]c1=S	G9a block 1.3µM, JMJD2A Tudor inh 4µM
COc1cc(/C=N/Nc2ccccc2)ccc1O	G9a block 14µM
O=C(O)c1cccc(N2C(=O)c3ccc(C(=O)c4cccc([N+](=O)[O-])c4)cc3C2=O)c1	G9a block 56µM
O=C(c1cccc(-n2cccc2)c1)N1CCN(S(=O)(=O)c2ccccc2Br)CC1	G9a block 45µM (no result: Sfp inh)
COc1ccc2[nH]c3c(c2c1)CCN1C(=O)C(CC(=O)NCCN2CCOCC2)C[C@H](C(=O)N2CCOCC2)[C@@]31C (stereo not given in full)	none (no result: G9a block, Sfp inh, BAZ2B inh)
Cc1cc(C)nc(SSc2nc(C)cc(C)n2)n1	G9a block 0.398µM, Sfp inh 2.24µM, PLK1 PBD block 1.89µM, JMJD2A Tudor inh 10µM
CN(C)CCNC(=O)COc1ccc(Cl)cc1Cl	G9a block 50µM, JMJD2A Tudor inh inconclusive
CCCC(c1nnnn1Cc1cccs1)N1CCN(C2CCCC2)CC1 (stereo not given)	G9a block inconclusive, PLK1 PBD block 27µM, HP1b binding inh inconclusive, JMJD2A Tudor inh 56µM, BAZ2B inh inconclusive
COc1ccc(OC)c(CCNC(=O)c2ccc3c(c2)c(C)c(C)n3Cc2ccccc2)c1	G9a block inconclusive, JMJD2A Tudor inh inconclusive (no result: Sfp inh, PLK1 PBD block)
Cc1nc(N)sc1-c1csc(NCc2ccccc2)n1	G9a block 10µM, Sfp inh 40µM, JMJD2A Tudor inh inconclusive, BAZ2B inh 32µM
Cc1ccc(/C=C2\S/C(=N/S(=O)(=O)c3cccs3)NC2=O)cc1	Sfp inh inconclusive, PLK1 PBD block 19µM
CC(C)OCC(O)CN1CCC(Cc2ccccc2)CC1 (stereo not given)	none
CCOc1ccc(S(=O)(=O)Nc2ccn(C)n2)cc1	none (no result: Sfp inh)
CCCn1cc(S(=O)(=O)c2cccc(Cl)c2)c(=O)c2cc(F)c(N3CCN(CC)CC3)cc21	none (no result: Sfp inh, PLK1 PBD block)
COc1ccc(/C=C2/SC(=O)NC2=O)cc1	G9a block 79µM
CCOC(=O)c1c(C(=O)OCC)c(C)n(N2C(=O)CSC2=S)c1C	Sfp inh 16µM, PLK1 PBD block inconclusive
Cc1ccc(CNC(=O)C(CC(C)C)OC(=O)c2ccco2)cc1 (stereo not given)	none
CN1CCN(c2ccc(NC(=S)NC(=O)/C=C/c3ccco3)cc2)CC1	G9a block 45µM, JMJD2A Tudor inh inconclusive, BAZ2B inh inconclusive
O=C(NCc1ccco1)/C(=C/c1ccccc1F)NC(=O)c1ccccc1	none
COc1ccc(C(C)=O)cc1COC(=O)c1cc(=O)c2ccccc2o1	PLK1 PBD block inconclusive, JMJD2A Tudor inh inconclusive
CCOC(=O)C1(C)Oc2ccccc2C(c2ccc(OC)cc2)=C1C(=O)OC (stereo not given)	none (no result: BAZ2B inh)
CN1C(=O)/C(=C\c2ccccc2OCc2ccccc2)SC1=S	none
O=C(O)c1cccc(NC(=S)NC(=O)c2ccncc2)c1	G9a block 45µM, Sfp inh inconclusive, JMJD2A Tudor inh inconclusive (no result: BAZ2B inh)
Cc1cc(C)c(C#N)c(SCc2ccccc2[N+](=O)[O-])n1	G9a block 10µM, PLK1 PBD block inconclusive
CCN(CC)C(=O)C1CCCN(Cc2ccc(OC)c(C)c2C)C1 (stereo not given)	G9a block inconclusive, Sfp inh 50µM, HP1b binding inh inconclusive, JMJD2A Tudor inh 1.6µM, BAZ2B inh 71µM
Fc1ccc(NC(=S)NCc2ccccn2)cc1	none
Cn1c(=O)c2c(n(Cc3ccccc3)c1=O)NC(=O)C2CC(=O)O (stereo not given)	G9a block 45µM
CCCCOc1ccc(C(=O)NCC(c2ccc(Cl)cc2)N2CCOCC2)cc1 (stereo not given)	none (no result: Sfp inh, PLK1 PBD block)
CCC1OC(=O)C[C@@H](O)[C@H](C)[C@@H](OC2OC(C)CC(N(C)C)C2O)[C@@H](CC=O)C[C@@H](C)C(=O)/C=C/[C@]2(C)OC2C1C (stereo not given in full)	none (no result: PLK1 PBD block, HP1b binding inh, JMJD2A Tudor inh, BAZ2B inh)
CCN1CCS/C1=C/C=C/C1=[N+](CC)CCS1	G9a block 50.1µM, JMJD2A Tudor inh inconclusive
O=S(=O)(c1cccc2nsnc12)N1CCc2ccccc21	G9a block inconclusive, JMJD2A Tudor inh inconclusive, BAZ2B inh 71µM
COc1ccc(O[C@H]2C=C[C@@H](c3ccccc3)O[C@H]2COC(=O)CC/C(C)=N/OCC[C@@H]2C=C[C@H](OC(C)=O)[C@H](COC(C)=O)O2)cc1	none (no result: G9a block, PLK1 PBD block, HP1b binding inh, JMJD2A Tudor inh, BAZ2B inh)
O=C(NC1CCCC1)c1sc(=S)n2c1[nH]c(=O)c1ccccc12	G9a block inconclusive, PLK1 PBD block inconclusive, JMJD2A Tudor inh 89µM, BAZ2B inh inconclusive

Screens (PubChem)
